# VLA-4 inh: inhibition in a human VLA-4 binding assay. P13612. AID 2557. inhibition, % (about 7 µM as worked out from the volumes in the protocol). 330,000 tested, 0.2% active. VLA-4 expressing cells, ligand binding flow cytometry; in the data active means inhibition above about 50%
# Target sequence (P13612 whole entry, looked up): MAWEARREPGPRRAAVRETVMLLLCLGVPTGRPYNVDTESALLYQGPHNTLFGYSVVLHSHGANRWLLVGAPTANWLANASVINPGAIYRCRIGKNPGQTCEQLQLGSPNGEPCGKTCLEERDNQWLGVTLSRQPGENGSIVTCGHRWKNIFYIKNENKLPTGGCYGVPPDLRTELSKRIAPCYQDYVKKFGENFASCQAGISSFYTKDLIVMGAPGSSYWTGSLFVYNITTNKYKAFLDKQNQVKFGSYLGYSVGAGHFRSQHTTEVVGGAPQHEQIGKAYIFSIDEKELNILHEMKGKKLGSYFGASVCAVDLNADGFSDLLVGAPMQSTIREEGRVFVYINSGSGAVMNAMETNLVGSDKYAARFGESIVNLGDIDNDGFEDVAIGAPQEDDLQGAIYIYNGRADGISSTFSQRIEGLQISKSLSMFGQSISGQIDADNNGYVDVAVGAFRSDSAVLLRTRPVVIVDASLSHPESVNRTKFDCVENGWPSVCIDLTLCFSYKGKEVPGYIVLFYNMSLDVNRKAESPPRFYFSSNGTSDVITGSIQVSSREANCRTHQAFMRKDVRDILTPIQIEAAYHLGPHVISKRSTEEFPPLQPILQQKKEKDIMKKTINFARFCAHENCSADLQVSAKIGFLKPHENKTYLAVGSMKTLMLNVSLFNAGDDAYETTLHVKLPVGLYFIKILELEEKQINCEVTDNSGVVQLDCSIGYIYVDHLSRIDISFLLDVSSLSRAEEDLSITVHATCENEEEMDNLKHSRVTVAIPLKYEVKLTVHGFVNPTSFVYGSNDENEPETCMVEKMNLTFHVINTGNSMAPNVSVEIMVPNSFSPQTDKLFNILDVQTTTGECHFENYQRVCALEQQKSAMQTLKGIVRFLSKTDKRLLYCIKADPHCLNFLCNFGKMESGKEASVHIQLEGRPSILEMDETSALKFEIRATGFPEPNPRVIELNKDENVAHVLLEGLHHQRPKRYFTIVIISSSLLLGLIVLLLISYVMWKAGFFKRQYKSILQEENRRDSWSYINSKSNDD
# AGP1-GFP MLPCN: modulators of TOR pathway AGP1-GFP in S. cerevisiae; GFP response vs DMSO, % at 10 µM; AID 2066; 320,000 tested, 0.02% active; S. cerevisiae AGP1-GFP multiplex flow cytometry, 3 h; GFP as percent of DMSO wells;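 active means GFP response relative to DMSO above a set limit, near screen average plus 3 SD, cut at about 150% in these data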;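 further: median GFP channel fluorescence of the gated AGP1 strain per well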
# LAP4-GFP MLPCN: alters LAP4-GFP fluorescence in TOR pathway yeast screen; S. cerevisiae LAP4-GFP multiplex, flow cytometry GFP, 3 h; median GFP as percent of DMSO wells; GFP response vs DMSO, % at 10 µM; 320,000 tested, 0.34% active; AID 2023;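 active means GFP response vs DMSO above a set limit, about the screen mean plus 3 SD, cut at about 150% in these data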
# RPL19A TOR yeast: yeast TOR pathway RPL19A-GFP modulation | S. cerevisiae RPL19A-GFP strain, flow cytometry, 3 h; stronger effect = lower value | percent response vs DMSO, % at 10 µM | 330,000 tested, 0.3% active;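 active means percent response vs DMSO below 50%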;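 further: median channel GFP fluorescence of the barcoded RPL19A-GFP strain; ratio of sample median GFP to plate DMSO average so 100% = DMSO; lower means less RPL19A-GFP as with rapamycin TOR inhibition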
# MEP2 TOR yeast: yeast TOR pathway MEP2-GFP modulation; AID 2016; 330,000 tested, 0.51% active; GFP response vs DMSO, % at 10 µM; S. cerevisiae MEP2-GFP strain, flow cytometry GFP, 3 h; 100% = DMSO control level;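 active means GFP response versus DMSO above a set limit, roughly screen mean plus 3 SD, cut at about 180% in these data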;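 further: median GFP fluorescence of the barcode-gated MEP2-GFP cells per well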
# CIT2 TOR yeast: alters CIT2-GFP fluorescence in TOR pathway yeast screen. 320,000 tested, 0.065% active. S. cerevisiae CIT2-GFP strain, flow cytometry, 3 h; 100 means same as DMSO wells. GFP response vs DMSO, % at 10 µM;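 active means GFP response relative to DMSO above a set limit, near the screen mean plus 3 SD, cut at about 150% in these data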;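 further: ratio of well median GFP fluorescence to mean of DMSO wells on the plate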
# LAP4 cherry2: second confirmation of modulators of TOR reporter LAP4-GFP in yeast | shares compounds with LAP4-GFP MLPCN | S. cerevisiae LAP4-GFP strain, flow cytometry GFP, 3 h | GFP response vs DMSO, % at 10 µM | 590 tested, 20% active | AID 2621;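 active means GFP signal as percent of the solvent control above about 150%, meaning raised reporter expression, limit read from the data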;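 further: ratio of well median GFP fluorescence to plate DMSO mean so 100% = DMSO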
# MEP2 cherry2: second confirmation of modulators of TOR reporter MEP2-GFP in yeast. shares compounds with LAP4-GFP MLPCN. S. cerevisiae MEP2-GFP strain, flow cytometry GFP, 3 h. GFP response vs DMSO, % at 10 µM. 590 tested, 10% active;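 active means GFP signal above 150% of the solvent control wells, that is a rise of more than half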;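 further: median channel GFP fluorescence of all gated yeast cells per well; ratio of median GFP to plate DMSO average so 100% = DMSO level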
# RPL19A-GFP pick2: yeast RPL19A-GFP TOR reporter modulation, second cherry pick; shares compounds with LAP4-GFP MLPCN; S. cerevisiae RPL19A-GFP strain, flow cytometry GFP, 3 h; stronger effect = lower value; 100% means same as DMSO wells; GFP response vs DMSO, % at 10 µM; 590 tested, 3% active; AID 2623;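 active means under 65% GFP response relative to DMSO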;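 further: median GFP channel fluorescence per well over the all cells gate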
# CIT2-GFP pick2: reconfirmed modulator of CIT2-GFP TOR reporter in yeast | shares compounds with LAP4-GFP MLPCN | S. cerevisiae CIT2-GFP strain, flow cytometry GFP, 3 h; DMSO control wells read 100% | GFP response vs DMSO, % at 10 µM | 590 tested, 8% active;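 active means GFP response vs DMSO above about 150%, limit read from the data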;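 further: median green fluorescence per well over all gated yeast cells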
# AGP1-GFP pick2: reconfirmed modulator of AGP1-GFP TOR reporter in yeast; S. cerevisiae AGP1-GFP strain, flow cytometry GFP, 3 h; shares compounds with LAP4-GFP MLPCN; 590 tested, under 10 active; percent response vs DMSO, % at 10 µM; AID 2643;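 active means over 150 percent of DMSO response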;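 further: median GFP channel fluorescence over all cells without mother daughter split; sample median GFP divided by mean DMSO control so 100% equals DMSO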
# s288c autofluor: counter-screen for compound autofluorescence in yeast s288c cells | S. cerevisiae s288c, 520 nm autofluorescence, flow cytometry, 3 h; stronger effect = higher value; zero means same as solvent-only cells | shares compounds with LAP4-GFP MLPCN | 610 tested, under 10 active | AID 2757 | fluorescence change (kMESF span) at 33 µM;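 active means fluorescence span over the dose series, or activity score, above about 33, limit read from the data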
# Yeast autofl DR: TOR screen hit shows autofluorescence in yeast s288c | shares compounds with LAP4-GFP MLPCN | S. cerevisiae s288c parental, compound autofluorescence, flow cytometry, 3 h | fluorescence change (span) at 33 µM | 110 tested, under 10 active;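 active means fluorescence change span, or the activity score built from it, above 25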
# TORC1 bypass gr: wildtype yeast growth loss with TORC1 bypass cells unaffected; shares compounds with LAP4-GFP MLPCN; S. cerevisiae BY4741 spot growth rating, 48-72 h; stronger effect = lower value; growth rating (0-3) at 30 µM; 120 tested, under 10 active; AID 504456;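 active means growth rating at most 1 for wild type yeast while the TORC1 bypass strain still grows fully, rated 3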
# * marks the source's active call; other numbers are inactive results; i = inactive; ? = inconclusive; nt = no result given. Sampled rows, rich in hits. Any-hit rate of the full collection: about 1.1%.
SMILES,VLA-4 inh,AGP1-GFP MLPCN,LAP4-GFP MLPCN,RPL19A TOR yeast,MEP2 TOR yeast,CIT2 TOR yeast,LAP4 cherry2,MEP2 cherry2,RPL19A-GFP pick2,CIT2-GFP pick2,AGP1-GFP pick2,others
CC(=O)C1=C(O)C(=O)N(CCc2ccccc2)C1c1ccccc1[N+](=O)[O-] (configuration not stated),0.0,100.4,102.4,114.5,102.7,111.6,nt,nt,nt,nt,nt,
CN(c1ccccc1)c1ccc(/C=C/[N+](=O)[O-])cc1,i,87.5,153.8*,86.9,94.9,91.5,128.3,99.6,97.2,115.4,95.4,
CCOC(=O)c1c(C)[nH]c(C)c1C(=O)COC(=O)/C=C/c1cccc(F)c1,-18.3,121.2,245.7*,124.0,309.4*,231.4*,104.2,115.3,98.0,112.6,95.5,
Nc1ccc(Br)c2c1C(=O)c1ccccc1C2=O,2.1,70.8,142.7,62.0,134.2,128.5,155.8*,113.1,80.3,125.5,94.3,s288c autofluor=0.1
CCN(C(=O)Cn1c(=O)oc2cc(S(=O)(=O)N3CCOCC3)ccc21)c1ccccc1,-1.0,105.5,106.3,104.2,104.8,91.9,nt,nt,nt,nt,nt,
CCC(=O)Nc1ccc2c(c1)OCCO2,-8.7,103.2,90.8,96.5,94.5,104.5,nt,nt,nt,nt,nt,
CCOC(=O)c1c(C)[nH]c(C2=NNC(=NC3CC3)SC2)c1C,1.8,105.8,95.8,102.6,105.7,104.5,nt,nt,nt,nt,nt,
CCc1nc(Nc2ccc(N3CCN(C(C)=O)CC3)cc2)c2oc3ccccc3c2n1,3.7,106.6,102.2,93.3,103.0,100.5,nt,nt,nt,nt,nt,
COc1ccc(NC(=O)CN(C)C(=O)C2(c3ccccc3)CCCC2)cc1,-2.0,112.1,152.2*,81.7,99.2,82.9,99.2,97.8,98.2,108.5,99.5,
O=C(OCc1cncs1)c1ccccc1Cl,1.2,91.8,92.9,100.8,100.4,98.3,nt,nt,nt,nt,nt,
CC(=O)c1ccc(NC(=O)C2CCN(S(=O)(=O)c3cccc4nonc34)CC2)cc1,-2.8,?,?,?,?,?,nt,nt,nt,nt,nt,
Cc1[nH]c2ccccc2c1C(=O)COC(=O)c1ccc([N+](=O)[O-])s1,41.5,19.2,68.6,62.4,123.6,94.8,138.3,179.9*,77.3,143.2,69.7,s288c autofluor=6.78
COc1ccccc1NS(=O)(=O)c1cc(NC(=O)C2CCCO2)ccc1C (configuration not stated),-5.7,93.4,93.9,95.0,98.8,94.4,nt,nt,nt,nt,nt,
COc1ccc(CNC(=O)COC(=O)c2ccc(OCC3CCCO3)cc2)cc1 (configuration not stated),-9.6,101.5,98.9,95.4,98.9,100.4,nt,nt,nt,nt,nt,
Fc1cccc(Cc2noc(CN3CCC(c4ccncc4)CC3)n2)c1,6.1,110.3,98.0,113.3,124.0,111.5,nt,nt,nt,nt,nt,
COc1ccc(OC)c(S(=O)(=O)Nc2cccc3ccc(O)cc23)c1,10.5,110.0,115.8,104.7,106.8,106.6,nt,nt,nt,nt,nt,
Cc1ccc(S(=O)(=O)Cc2cc(F)c([N+](=O)[O-])cc2[N+](=O)[O-])cc1,25.8,51.0,172.4*,92.0,120.9,82.5,nt,nt,nt,nt,nt,s288c autofluor=23.4
CC(=O)CC(c1ccccc1)S(=O)(=O)c1ccc([N+](=O)[O-])cc1 (configuration not stated),-1.7,88.0,80.4,101.0,88.8,93.3,nt,nt,nt,nt,nt,
CC1C(=O)Nc2ccc(S(=O)(=O)N3CCCCCC3)cc21 (configuration not stated),-0.5,96.2,87.0,94.0,90.5,92.0,nt,nt,nt,nt,nt,
COc1ccc(-c2cc(C(F)F)n3ncc(C(=O)NCC4CCCO4)c3n2)cc1 (configuration not stated),0.2,73.2,89.2,91.6,92.6,173.9*,99.2,99.6,99.7,105.7,95.5,
CN1CCc2c(sc(/N=C/c3c[nH]c4ccccc34)c2C#N)C1,-2.0,111.8,111.2,100.9,96.5,96.4,nt,nt,nt,nt,nt,
CC(=O)NC(CC(=O)NC1CCCc2ccccc21)c1ccccc1 (configuration not stated),-9.3,102.1,109.7,97.7,100.8,98.6,nt,nt,nt,nt,nt,
Cn1c(N)c(C(=O)COC(=O)CNC(=O)c2ccccc2F)c(=O)n(C)c1=O,7.6,100.3,95.9,102.8,113.0,107.8,nt,nt,nt,nt,nt,
O=C(Nc1ccccc1Cl)C(Cl)C(=O)c1ccccc1 (configuration not stated),nt,nt,nt,nt,nt,nt,110.2,97.8,104.2,111.2,99.1,
COc1ccc(C(=O)NCC(C)C)c(OC)c1,-3.4,109.4,92.6,94.8,110.2,97.7,nt,nt,nt,nt,nt,
SMILES,VLA-4 inh,AGP1-GFP MLPCN,LAP4-GFP MLPCN,RPL19A TOR yeast,MEP2 TOR yeast,CIT2 TOR yeast,LAP4 cherry2,MEP2 cherry2,RPL19A-GFP pick2,CIT2-GFP pick2,AGP1-GFP pick2,others
CCCCc1ccc(NC(=O)CC(C)=O)cc1,4.7,103.2,110.2,106.8,110.2,102.9,143.3,174.7*,107.5,151.6*,101.4,s288c autofluor=0
Cc1cccc(NC(=O)C(C)C(=O)c2ccccc2)c1 (configuration not stated),14.5,102.1,96.0,105.4,105.5,100.5,105.2,108.3,98.5,108.5,95.0,
CCN(CC(=O)Nc1c(F)cccc1F)C(=O)COc1cccc2c1OC(C)(C)C2,14.9,107.8,185.0*,83.1,82.8,77.5,96.2,98.2,100.0,106.3,102.2,
O=C1N=c2ccccc2=C1c1c(O)n(-c2cccc(F)c2)[nH]c1=O,2.1,89.0,200.0*,77.0,97.1,74.2,147.3,104.8,94.0,109.9,93.8,
CC(C)(C)OC(=O)N/N=C/c1cccn1-c1ccc([N+](=O)[O-])cc1,14.2,112.8,116.8,101.9,108.8,104.7,nt,nt,nt,nt,nt,
Cc1nn(C)c(C(=O)Sc2ccccc2)c1[N+](=O)[O-],19.6,109.7,129.1,101.2,99.1,96.5,nt,nt,nt,nt,nt,
